# Test results taken from PubChem BioAssay (NCI).
# This is part of a sample that, as a whole, favours compounds with a hit. Of some 83,000 tested, about 20% had one in any assay.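 In brief: 96-well plates, 48 h treatment, single concentration, percent growth endpoint.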 Active and inactive are the calls of the source. The calls were made as follows: active = growth percent below 10; inactive = the rest.
# Tested on: HCT-15 colon
# Test: NCI-60 one-dose screen, 48 h (100 = growth as untreated, 0 = no growth, -100 = all killed)
# Conditions: 10 µM unless noted
row,Compound,growth
1,Cn1c(/C(C#N)=C/c2ccc3ccccc3c2)cc2ccccc21,5.67% (active)
2,Cn1cc(-c2nc(-c3c[nH]c4ncccc34)cs2)c2cc(F)ccc21,19.6% (inactive)
3,CC(=O)N1N=C(c2ccc(C)cc2)CC1c1ccc(Oc2ccc(Br)cc2)cc1 (stereo not given),80.4% (inactive)
4,NC1=NN=C2N(N)C(=O)c3cnn(-c4ccccc4)c3N2c2nc(-c3ccccc3)cc(-c3ccccc3)c21,99.8% (inactive)
5,Fc1ccc2nc(-c3cc(-c4ccc5c(c4)OCO5)n[nH]3)[nH]c2c1,57.5% (inactive)
6,CN(C)c1ccc(-c2ccc(-c3ccc(C(=N)N)c(F)c3)s2)cc1,-80.8% (active)
7,Cc1c(C)c2c(c(C)c1NC(=O)CCCCCCC(=O)O)CCC(C)(CCCC(C)CCCC(C)CCCC(C)C)O2 (stereo not given),55% (inactive)
8,Cc1cc(C)nc(NC(N)=NCCc2ccccc2)n1,55% (inactive)
9,C=C(C)[C@@H]1CC[C@]2(C(=O)O)CC[C@]3(C)[C@H](CC[C@@H]4[C@@]5(C)C/C(=C/c6ccc(OC)cc6)C(=O)C(C)(C)[C@@H]5CC[C@]43C)[C@@H]12,5.16% (active)
10,COc1ccc2[nH]cc(-c3nc(-c4c[nH]c5ncccc45)cs3)c2c1,-34.8% (active)
11,CCc1ccc(-c2ccc(Nc3ccccc3)nn2)cc1S(N)(=O)=O,65.3% (inactive)
12,Cn1cccc1/C=C1/SC(=S)N(CCc2ccc(O)cc2)C1=O,22.7% (inactive)
13,CN1CCN(CCOc2ccc(-c3cnc4c(-c5ccccc5F)cnn4c3)cc2)CC1,3.14% (active)
14,O=c1c(CNc2ccc(S(=O)(=O)Nc3ncccn3)cc2)coc2ccccc12,84.5% (inactive)
15,Cc1ccc(-c2nc([P+](c3ccccc3)(c3ccccc3)c3ccccc3)c(N3CCOCC3)o2)cc1,54.1% (inactive)
16,O=C1OC(c2ccc(Cl)c(Cl)c2)=C/C1=C/c1cccc([N+](=O)[O-])c1,99.1% (inactive)
17,COc1ccccc1-n1cnc(N)c1C(=O)c1cc(OC)c(OC)c(OC)c1,35.5% (inactive)
18,COc1ccc2c(c1)C/C(=C\c1cc(-c3ccc4c(c3)OCO4)n[nH]1)C2=O,90.3% (inactive)

row,Compound,growth
1,CN(C)CCCC1(c2ccc(F)cc2)OCc2cc(-c3ccc(C(F)(F)F)nc3)ccc21 (stereo not given),78.4% (inactive)
2,O=c1c(CNc2ccc(S(=O)(=O)Nc3nccs3)cc2)coc2ccccc12,99.9% (inactive)
3,Cc1ccc2c(c1)c(-c1nc(-c3c[nH]c4ncccc34)cs1)cn2C,86.5% (inactive)
4,CC1(C)C(=O)/C(=C\c2ccco2)C[C@]2(C)[C@H]3CC[C@@H]4[C@@H](C(=O)/C=C/c5ccco5)CC[C@@]4(C)[C@]3(C)CC[C@@H]12,79.6% (inactive)
5,Cc1ccc(-c2nc([P+](c3ccccc3)(c3ccccc3)c3ccccc3)c(N3C[C@H]4C[C@H](C3)c3cccc(=O)n3C4)o2)cc1,86.8% (inactive)
6,C=C(C)[C@@H]1CC[C@]2(CN)CC[C@]3(C)[C@H](CC[C@@H]4[C@@]5(C)CCC(=O)NC(C)(C)[C@@H]5CC[C@]43C)[C@@H]12,38.7% (inactive)
7,Nc1c(Cl)cc(N=Nc2ccccc2)cc1Cl,93% (inactive)
8,CC(=O)O[C@H]1CC[C@]2(C)[C@H]3C(=O)C=C4[C@@H]5C[C@](C)(C(=O)N6CCCNCC6)CC[C@]5(C)CC[C@@]4(C)[C@]3(C)CC[C@H]2C1(C)C,-96.5% (active)
9,CCCCCC1CCCCN1C(=O)OCC (stereo not given),96% (inactive)
10,Cn1cc(-c2nc(-c3c[nH]c4ncccc34)cs2)c2cc(Br)ccc21,64.2% (inactive)
11,O=C(N/N=C\c1ccccc1O)C1CC1,92.5% (inactive)
12,COc1ccc(OCC(CO)N2CCN(c3ccccc3)CC2)cc1 (stereo not given),102% (inactive)
13,Cn1cc(-c2nc(-c3c[nH]c4ncccc34)cs2)c2ccccc21,64.3% (inactive)
14,CC1(C)CC[C@]2(C(=O)Nc3ccccn3)CC[C@]3(C)C(=CC[C@@H]4[C@@]5(C)C/C(=C/c6ccncc6)C(=O)C(C)(C)[C@@H]5CC[C@]43C)[C@@H]2C1,15.3% (inactive)
15,C=C(C)[C@@H]1CC[C@]2(C(=O)O)CC[C@]3(C)[C@H](CC[C@@H]4[C@@]5(C)C/C(=C/c6cccc(I)c6)C(=O)C(C)(C)[C@@H]5CC[C@]43C)[C@@H]12,19.4% (inactive)
16,Oc1cccc2oc(=S)[nH]c12,102% (inactive)
17,CC(=O)O[C@H]1CC[C@@]2(C)C(=CC[C@@H]3[C@@H]2CC[C@]2(C)C(=O)N(O)C(=O)C[C@@H]32)C1,58.9% (inactive)
